Results on 51 compounds are retold here after PubChem BioAssay AID651567 (National Center for Advancing Translational Sciences (NCATS), 2012).

Out of some 1,200 compounds screened, about 10 (0.8%) were called active. Inconclusive results (about 4%) are left out. The list comes from a sample in which actives are over-represented; it also holds similar structures and randomly drawn compounds. A number with no mark means an inactive call. Calls follow the shape of the dose curve; as a rule, active = well fitted inhibition curve with a large enough effect; inconclusive = small, poorly fitted or top-dose-only effect; inactive = no such curve, though single readings can be large or run the other way.
% is scaled to controls: 0 for no effect and ±100 for the full control effect; potency is read from the fitted curve at half-maximal effect.

This assay is described as follows: qHTS Assay to Find Inhibitors of Chronic Active B-Cell Receptor Signaling: Hit Validation in OCI-Ly3 Assay. To be noted: OCI-Ly3 IkB-luciferase reporter, Chroma-Glo luminescence, 4 h; series mostly up to 46.1 µM; activity change, negative = inhibition: at the top concentration. The text has this:
Diffuse large B-cell lymphoma (DLBCL) is the most common category of non-Hodgkin lymphoma, with ~20,000 new cases per year in the United States. DLBCL should be regarded as a collection of different neoplasms. Microarray gene expression analysis has defined two principal types of DLBCL, named for their similarity to normal B cell stages or activation states: a germinal center B-cell (GCB) type, and an activated B-cell (ABC) type. In ABC-DLBCL, a constitutive high-level activity of the NF-kappaB family of transcription factors has been observed (1) and NF-kappaB target genes are more highly expressed in ABC primary tumors than in GCB tumors. Functional studies have shown a constitutive high-level activity of the IkappaB (inhibitor of kappa-B) kinase (IKK) complex. […] Further analysis of DLBCL primary tumors for NF-kappaB target gene expression imply that although CARD11 is required for constitutive IKK activity in all ABC-DLBCL lines, mutations in CARD11 may be the root cause of IKK activation only in lines or tumors with such mutations. In other words, CARD11 mutations may explain NF-kappaB activation in only 10% of ABC-DLBCL cases. […] This process has been termed 'chronic active BCR signaling' (CABS). The goal of this screen is to find small-molecule inhibitors of the CABS pathway found in ABC-DLBCL lines using a cell-based assay that measures IkappaBalpa stability, which has already been extensively validated in the OCI-Ly3 line (PubChem AID:445; REF: 4). […] Hits from the primary screen were tested in this selectivity secondary assay. NIH Molecular Libraries Probe Production Network [MLPCN] NIH Chemical Genomics Center [NCGC] MLPCN Grant: R03 DA031086 PI Name: Dr. R. Eric Davis
Cells were seeded in 1536-well plates at 5000 cells/3ul in IMDM medium containing 0.5% FBS, w/o phenol red, L-glutamine, 25 mM HEPES, 3 mg/ml sodium bicarbonate. After centrifugation for 1 min. at 1000 rpm, 23 nl of compounds or DMSO were delivered to each well using a pin tool. Then 1ul 80ng/ml doxycycline was dispensed into white solid 1536-well plates and the plates were incubated at 37C/5% C02 in a cell incubator for 4 hrs. Then 4 ul Chroma-Glo luminescent substrate mix (Promega) was added to each well. The plate was incubated at R.T. for 10-15 min. The plates were measured on a ViewLux plate reader for green luminescence (540/20 nm filter) and red luminescence (618/8 nm filter). The green and red luminescent signals were corrected for red and green luminescence filter overlap using previously determined filter calibration constants (determined using the procedure outlined in the Promega Technical Manual). The %Activity was determined from the ratio of corrected green/red luminescent values. Green luminescent and ratio %Activity was determined by normalizing to the difference in signal between basal cells (0% Activity) and cells incubated with 10 uM of the proteasome inhibitor MG-132 (100% Activity). Red luminescent %Activity was normalized to the difference between red luminesence in basal cells (0%Activity) and zero luminescence (-100% Activity). Concentration-response curves were fitted to the signals arising from the green luminescence (I-kappa-B-alpha-luciferase fusion; IkB-luc) and the red luminescence (unfused luciferase; luc) as well as the calculated ratio. The concentration-effect curves were then classified based on curve quality (r2), response magnitude and degree of measured activity. Compounds were then categorized based on their concentration-response curves for all three datasets (Ikb-luc, luc and ratio).
In general terms: Quantitative high-throughput screening tests each substance at several concentrations.
Take `CCOc1ccc(Nc2cc(C)nc(-n3nc(C)cc3C)n2)cc1`: the “activity change, negative = inhibition” value is -3.94%.
Regarding `NC(=S)N=Nc1c(O)n(CCCl)c2ccccc12`, the “activity change, negative = inhibition” value was -0.383%.
With `Cc1ccc(OC/C(=N\O)C(C)(C)C)c([N+](=O)[O-])c1`, the “activity change, negative = inhibition” value was -0.43%.
Regarding `O=C(Nc1ccc(N2CCCC2)cc1)c1cc(Cl)ccc1Cl`, the “activity change, negative = inhibition” value was -1.28%.
`CCOC(=O)c1c(C)oc2c1cc(NS(=O)(=O)c1ccc(C(=O)O)cc1)c1ccccc12`: the “activity change, negative = inhibition” value is -5.36%.
Regarding `COc1ccc(COC(=O)C2=C(C)NC(=O)NC2c2cc(Br)c(O)c(OC)c2)cc1` (stereo unspecified), the “activity change, negative = inhibition” value is 0.378%.
As for `O=C(/C=C/c1ccc(O)cc1)c1ccc(O)cc1O`, the Potency was 16.4 µM (active).
Take `CCN1C(=O)C(O)(C2COC(C)(C)CC2=O)c2cc(Br)ccc21` (stereo unspecified): the “activity change, negative = inhibition” value was -6.91%.
Regarding `COC(=O)C1C(O)=C(C=Nc2cccc3ccccc23)C(=O)CC1(C)C` (stereo unspecified), the “activity change, negative = inhibition” value is -0.573%.
On to `Cc1ccc(NS(=O)(=O)c2cc(-c3n[nH]c(=O)c4ccccc34)ccc2C)cc1`, for which the “activity change, negative = inhibition” value was -3.87%.
As for `Fc1ccc(/C=N/NC2=Nc3cccc4cccc2c34)cc1`, the “activity change, negative = inhibition” value was -1.29%.
In the case of `COC(=O)c1cccc(-n2sc3ccccc3c2=O)c1`, the “activity change, negative = inhibition” value was -6.16%.
Same read-out and setting: with `OC[C@H]1O[C@@H](n2cnc3c(NC4CCCC4)nc(Cl)nc32)[C@H](O)[C@@H]1O` the figure was -0.38%.
Turning to `CCN(CC)c1ccc(-c2nn3c(-c4ccccc4OC)nnc3s2)cc1`, the “activity change, negative = inhibition” value is -2.37%.
In the case of `Nc1ncnc2c1ncn2C1OC(C(=O)NC2CC2)C(O)C1O` (stereo unspecified), the “activity change, negative = inhibition” value is -1.22%.
Same read-out and setting: the value for `CCN(CC)S(=O)(=O)c1ccc2c(c1)c(=O)c(C(=O)NCCc1ccc(OC)c(OC)c1)cn2C` was -0.826%; that for `COc1ccc(C2=NC(C)(C)Cc3cc(OC)c(OC)cc32)cc1OC` was 0.417%; that for `COc1ccc(C2=Nn3c(nnc3-c3ccccc3OC)SC2)cc1OC` was -2.26%.
Regarding `CCOC(=O)C1CCN(S(=O)(=O)c2c(Cl)ccc3nonc23)CC1`, the “activity change, negative = inhibition” value was 1.28%.
On to `COc1ccc(-c2noc(CSc3nc(N)c(-c4ccccc4)c(=O)[nH]3)n2)cc1`, for which the “activity change, negative = inhibition” value was -0.936%.
Regarding `CCOc1ccc(N(CC(=O)Nc2ccccc2OC)S(=O)(=O)c2ccccc2)cc1`, the “activity change, negative = inhibition” value was -3.72%.
In the case of `COc1cc2c(c(OC)c1OC)-c1ccc(OC)c(=O)cc1[C@@H](N(C)CC#CCO)CC2`, the “activity change, negative = inhibition” value is -1.53%.
As for `CCC1=Nc2cc(C(=O)NCc3ccco3)ccc2Sc2ccccc21`, the “activity change, negative = inhibition” value was -2.12%.
As for `NNC(=O)c1[nH]c2ccccc2c1-c1ccccc1`, the “activity change, negative = inhibition” value is -4.38%.
With `Cc1cccc(N(C)S(=O)(=O)c2ccc(-c3cnc(C4CC4)o3)cc2)c1`, the “activity change, negative = inhibition” value is -6.59%.
Turning to `COc1cc(OC)c(OC)cc1/C=C1\CCC/C(=C\c2cc(OC)c(OC)cc2OC)C1=O`, the “activity change, negative = inhibition” value was -10.7%.
As to `C=C1C(O)[C@@H]2O[C@]3(CC[C@H](/C=C/C(C)[C@@H]4CC(C)=CC5(O[C@H](C[C@@](C)(O)CO)CCC5O)O4)O3)CC[C@H]2O[C@@H]1C(O)CC(C)[C@H]1OC2(CCCCO2)CCC1C` (stereo partly specified), the “activity change, negative = inhibition” value is -6.02%.
With `O=C(O)c1ccc(CSc2nnc(-c3ccco3)o2)cc1`, the “activity change, negative = inhibition” value is -0.305%.
For `CC(Oc1ccc(Br)cc1)c1nc2c3ccccc3nc(=S)n2[nH]1` (stereo unspecified), the “activity change, negative = inhibition” value was 349%.
As for `Cc1cc(=O)c(C(=O)Nc2cccc(N3CCCC3=O)c2)nn1-c1ccccc1Cl`, the “activity change, negative = inhibition” value is -0.879%.
Turning to `CCOC(=O)c1ccc(NC(=O)Nc2ccon2)cc1`, the “activity change, negative = inhibition” value was -4.1%.
Regarding `S=c1nc2ccccc2c2nc(-c3ccccc3Br)[nH]n12`, the “activity change, negative = inhibition” value is 83.2%.
Consider `Cc1ccc(Nc2nc(-c3c(C)nc4ncccn34)cs2)cc1`, for which the “activity change, negative = inhibition” value was -13%.
Turning to `Cc1ccc(-c2cc(C(=O)N/N=C/c3c(C)nn(-c4ccccc4)c3C)[nH]n2)cc1`, the “activity change, negative = inhibition” value is -14.7%.
Regarding `Nc1ccc(C(=O)n2c3ccccc3c3ccccc32)cc1`, the “activity change, negative = inhibition” value is -4.18%.
For `O=C(c1ccc(Cl)cc1)c1cc([N+](=O)[O-])ccc1N1CCOCC1`, the “activity change, negative = inhibition” value was -4.74%.
For `CCOc1c(OC)cccc1C1CC(=O)Nc2cc(OC)c(OC)cc21` (stereo unspecified), the “activity change, negative = inhibition” value is -0.312%.
In the case of `COc1ccc(CCNc2oc(-c3ccc(OC)c(OC)c3)nc2P(=O)(OC)OC)cc1OC`, the “activity change, negative = inhibition” value is 0.113%.
`COc1cc(Cc2nccc3cc(OC)c(OC)cc23)c(NC(C)=O)cc1OC`: the “activity change, negative = inhibition” value is -0.252%.
In the case of `Cc1ccccc1NC(=S)N=Nc1c(O)n(C)c2ccc(S(=O)(=O)N3CCOCC3)cc12`, the “activity change, negative = inhibition” value was -18.4%.
Regarding `CSc1nc(SCC(=O)NCc2ccco2)c2c3c(sc2n1)COC(C)(C)C3`, the “activity change, negative = inhibition” value was -2.6%.
Consider `Fc1cccc2sc(Nc3nnc(-c4ccccc4)o3)nc12`, for which the “activity change, negative = inhibition” value is 21.3%.
Consider `CCCCC[C@H](O)/C=C/[C@@H]1[C@@H](C/C=C\CCCC(=O)O)[C@H]2CO[C@@H]1C2`, for which the “activity change, negative = inhibition” value was -0.516%.
For `COC(=O)[C@@H]1[C@@H](C#N)C2(c3ccccc3-c3ccccc32)N(c2ccc(Cl)cc2)N1C#N`, the “activity change, negative = inhibition” value was 0.249%.
In the case of `Cc1ccc(Nc2nc(-c3c(C)nc4ccccn34)cs2)cc1`, the “activity change, negative = inhibition” value is -3.78%.
On to `O=C(N/N=C/c1cccs1)c1cc(-c2ccncc2)nc2ccccc12`, for which the “activity change, negative = inhibition” value was -3.1%.
As to `COc1ccc(C(=O)/C=C/c2ccc(OC)c(Cn3nnc4ccccc43)c2)cc1`, the Potency is 16.4 µM (active).
Consider `Cc1ccc(N=Nc2c(C)[nH]n(C(N)=S)c2=O)cc1`, for which the “activity change, negative = inhibition” value was 0.657%.
Consider `O=C1N/C(=C/c2ccc(N3CCOCC3)o2)C(=O)N1c1cccc(Cl)c1`, for which the “activity change, negative = inhibition” value was -6%.
In the case of `COc1cc(/C=C/c2ccc3cccc(O)c3n2)cc(Br)c1OC`, the Potency is 10.3 µM (active).
For `Cc1ccc2nc(NC(=O)c3ccccn3)sc2c1`, the “activity change, negative = inhibition” value was 14.4%.
